For 96 molecules, inhibition results are on record in PubChem BioAssay AID734 (The Scripps Research Institute Molecular Screening Center, 2007).

SMILES strings stand for the structures. Screen size: about 5,100 compounds; fewer than 10 were called active. Only a sample is shown. A number with no mark means an inactive call.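 Rule for the calls: active = inhibition above the mean inhibition over all tested compounds plus 3 SD (cut at about 75% in these data); inactive = the rest.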

The assay has as its target Collagenase 3 (Homo sapiens) (UniProt P45452). The assay is described as follows: MMP13 inhibitors among fluorescent compounds, confirmation, biochemical, possible fluorescent artifacts, delta fluorescence (AID 734).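 Note: 0% = DMSO only wells and 100% = 8 µM reference MMP13 inhibitor.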 The settings on record: MMP13 fTHP FRET cleavage, delta fluorescence 4 h; stronger effect = higher value;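 each compound tested at 4 µM nominal in triplicate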.
Consider `Cc1oc(C(C)(C)C)cc1C(=O)Nc1ccc(C(=O)O)cc1`, for which the inhibition was 4.23%.

For the molecule `CCS(=O)(=O)Nc1c(C(=O)O)[nH]c2ccccc12`, the inhibition was 3.79%.

Regarding `O=C(NCCN1CCOCC1)c1cc2ccccc2[nH]1`, the inhibition was 3.77%.

Regarding `COC(=O)C1=CNC=C(C(=O)OC)C1c1cccc(OC)c1`, the inhibition was 27.7%.

Consider `Cc1cc(C)n(-c2nc(-c3cccc(Cl)c3)cs2)n1`, for which the inhibition was 8.4%.

Turning to `COc1ccc2[nH]c(=O)c(CN(CCCN(C)C)C(=O)Nc3ccccc3)cc2c1`, the inhibition was 0.48%.

For `O=S(=O)(c1ccccc1C(F)(F)F)N1CCOCC1`, the inhibition is 6.08%.

Turning to `CC(C)COc1ccc(-c2nnc(-c3ccco3)o2)cc1`, the inhibition was 3.48%.

Turning to `CCn1c(=O)c(C(C)=O)nc2ccccc21`, the inhibition is 7.87%.

With `O=C(NCc1cccnc1)c1cnn2ccccc12`, the inhibition was 3.72%.

With `Cc1ccc(S(=O)(=O)N2CCCC2C(=O)Oc2ccccc2)cc1` (stereo unspecified), the inhibition is 5.98%.

`COc1ccc(C2C(C(=O)N3CCN(c4ccccn4)CC3)CC(=O)N2c2ccc(OC)cc2)cc1` (stereo unspecified): the inhibition is 1.09%.

`O=C(O)c1ccc(CSc2nnc(-c3ccncc3)n2CC2CCCO2)cc1` (stereo unspecified): the inhibition is 5.15%.

As to `COc1cc2c(=O)n(CC3CCCO3)c(=O)n(CC(=O)Nc3ccc(F)cc3F)c2cc1OC` (stereo unspecified), the inhibition was 2.92%.

Turning to `COc1ccc(-c2ccc(-c3noc(-c4ccccc4)n3)c(OC)n2)cc1`, the inhibition is 5.4%.

As for `COc1ccc2[nH]c(=O)c(-c3noc(-c4ccccc4)n3)cc2c1`, the inhibition is 3.55%.

For `Cc1onc(-c2ccccc2Cl)c1C(=O)Nc1nnc(-c2ccc(F)cc2)s1`, the inhibition is 6.05%.

Take `O=c1[nH]c2cc3c(cc2cc1C(c1nnnn1C1CCCC1)N1CCSCC1)OCCO3` (stereo unspecified): the inhibition was 1.34%.

With `COc1cc2cc(CN(CCN3CCCC3)C(=O)Nc3ccc(F)cc3)c(=O)[nH]c2cc1OC`, the inhibition is 1.27%.

`COC(=O)c1[nH]c2cccc(OC)c2c1NC(=O)CCN1CC(C)CC(C)C1` (stereo unspecified): the inhibition was -1.84%.

Consider `Cc1cccn2c(=O)c3cc(C(=O)N4CCN(C(=O)c5ccco5)CC4)n(C)c3nc12`, for which the inhibition was 0.62%.

`CCOC(=O)c1cc2c(=O)n3ccccc3nc2n(C(C)C)c1=NC(=O)c1ccncc1`: the inhibition is -11.4%.

On to `Cc1cc(C)c2c(n1)nn1c(N3CCN(c4ccccc4)CC3)cc(C)nc21`, for which the inhibition was -3.18%.

`COCCn1c(SCc2csc(-c3ccccc3)n2)nc2ccccc21`: the inhibition was 3.46%.

Consider `COC(=O)c1nn(-c2ccc(-c3ccccc3)cc2)cc1O`, for which the inhibition was -1.13%.

As for `COc1ccc(OC)c(-c2cc(C(=O)NCc3ccco3)no2)c1`, the inhibition is 12%.

`O=C(Oc1cccnc1)c1ccco1`: the inhibition was 3.63%.

Take `CCCN(Cc1cc2cc(OC)ccc2[nH]c1=O)C(=O)c1ccncc1`: the inhibition is 4.53%.

For the molecule `COc1ccc(CCNc2oc(-c3ccc(OC)c(OC)c3)nc2C#N)cc1`, the inhibition was 1.68%.

For the molecule `CCOc1ccc2[nH]c(=O)c(C(c3nnnn3Cc3ccco3)N3CCC(C)CC3)cc2c1` (stereo unspecified), the inhibition is 8.93%.

For the molecule `COc1ccc(-c2ccc(-c3noc(-c4ccccc4OC)n3)c(OC)n2)cc1`, the inhibition is 13.8%.

For `CCCCN(CC)CCNC(=O)c1cc2c(=O)n(C)c3ccccc3c2n1C`, the inhibition is 9.76%.

Take `CN(C)CCCN1C(=O)c2oc3ccc(F)cc3c(=O)c2C1c1cccnc1` (stereo unspecified): the inhibition is 5.18%.

Consider `COc1cc2c(cc1OC)CN(C(=O)NS(=O)(=O)c1ccc(C)cc1)CC2`, for which the inhibition was 6.18%.

With `COc1ccc(-c2nnc(Nc3nc4c(OC)cccc4s3)o2)cc1`, the inhibition was 7.97%.

As for `CC(C)NCC(O)Cn1c2c(c3ccccc31)CCc1c-2cnn1-c1ccccc1` (stereo unspecified), the inhibition is 6.63%.

`COC(=O)c1ccc(Sc2ccc(C)cc2)c(N)c1`: the inhibition was -1.3%.

With `COCCCNC(=O)CSC1=Nc2ccccc2C2=NC(CC(=O)NCc3ccccc3)C(=O)N12` (stereo unspecified), the inhibition is 0.89%.

With `Cc1ccc(-n2ncc3c(=O)n(CC(=O)NCc4ccco4)cnc32)cc1C`, the inhibition is 5.2%.

With `Cc1ccc2c(c1)-c1cc(C)nn1C(c1ccc3c(c1)OCO3)N2` (stereo unspecified), the inhibition was 6.53%.

In the case of `O=S(=O)(NC1c2cccc3cccc(c23)C1N1CCNCC1)c1ccccc1` (stereo unspecified), the inhibition was 8.95%.

Turning to `Cn1c(=O)c2c(nc(SCCN3CCOCC3)n2Cc2ccccc2Cl)n(C)c1=O`, the inhibition is 4.43%.

For `CC(C)(/C=N/O)/[N+]([O-])=C/c1ccccc1C(F)(F)F`, the inhibition is 8.54%.

Regarding `Cc1cc(N2CCOCC2)nc2ccc(NC(=O)CCC(=O)N3CCCC(C)C3)cc12` (stereo unspecified), the inhibition is 2.6%.

In the case of `COc1ccc(-c2cc(C(F)(F)F)nc(SCC(=O)NCc3ccco3)n2)cc1OC`, the inhibition is 8.84%.

For `CC1=CC2=NC(=O)CC(C)(C(=O)N(CC(=O)NC(C)(C)C)C3CCCC3)N2C=C1` (stereo unspecified), the inhibition is 2.69%.

In the case of `CCOC(=O)N1CCN(C(=O)c2cnn3c(C)c(Cc4ccc(C)cc4)c(C)nc23)CC1`, the inhibition is -3.34%.

Regarding `CC1(C)Cc2c(C#N)c(N3CCN(C(=O)c4ccco4)CC3)nc(Cc3ccccc3)c2CO1`, the inhibition is -9.09%.

Take `COc1ccc(C(=O)NCc2nnc(SC)n2C2CCCCC2)cc1`: the inhibition is -1.48%.

On to `COc1ccc2cc3cc(C(=O)NCCN4CCc5ccccc5C4)oc3nc2c1`, for which the inhibition was -102%.

On to `CCOC(=O)COc1ccc(-c2nnc(-c3ccccc3)o2)cc1`, for which the inhibition is -0.26%.

With `COc1ccc(CN2CCCC2C(=O)Nc2ccc(OC)c(OC)c2)cc1OC` (stereo unspecified), the inhibition is 1.58%.

As to `CCOC(=O)c1[nH]c2ccc(OCC)cc2c1NC(=O)CN1CCN(c2ccccc2)CC1`, the inhibition was 1.46%.

As to `COc1cccc(-c2nnc(Nc3nc4c(F)cccc4s3)o2)c1`, the inhibition is 104% (active).

Consider `Cn1c(=O)c2nc(-c3ccccc3)oc2c2ccccc21`, for which the inhibition was 6.54%.

With `CCN(CC)CCCN(Cc1cc2cc3c(cc2[nH]c1=O)OCO3)C(=O)Nc1ccccc1OC`, the inhibition was 9.73%.

`CCOc1ccc(C2CC(c3cccc(Cl)c3)n3nc(N)nc3N2)cc1` (stereo unspecified): the inhibition was 4.79%.

For `O=C(Nc1ccc(-c2nc3cccnc3s2)cc1)c1ccc(Br)o1`, the inhibition is 2.61%.

`c1ccc(-c2noc(-c3cccc4ccccc34)n2)nc1`: the inhibition is 6.64%.

Turning to `O=C1CCCN1CCCNc1ncnc2c1cnn2-c1ccc(Cl)cc1`, the inhibition is 3.23%.

For the molecule `CCOC(=O)c1cc(-c2cccs2)nc2onc(C)c12`, the inhibition is -44.4%.

Turning to `Cc1cccc(-n2c(SCCC(=O)O)nnc2-c2cccs2)c1C`, the inhibition was 6.84%.

Take `Fc1cccc2sc(Nc3nnc(-c4ccccc4)o3)nc12`: the inhibition is 74.7% (active).

For `CCN(CC)C(=O)Sc1cccc2cccnc12`, the inhibition was 7.36%.

Take `c1ccc(-n2nc3c(ccc4cnnc43)[nH]2)cc1`: the inhibition is -1.01%.

Take `CCOC(=O)c1cccnc1SCc1cc(=O)n2ccccc2n1`: the inhibition is 3.91%.

On to `COc1ccc(-c2nnc(Nc3nc4c(OC)cccc4s3)o2)c(OC)c1`, for which the inhibition was 34.9%.

`CCN1c2ccccc2-c2nc3ccccc3n2C1c1ccncc1` (stereo unspecified): the inhibition is 2.69%.

Take `O=c1c2[nH]c3ccccc3c2ncn1Cc1cccnc1`: the inhibition was 5.84%.

For the molecule `Cc1cccn2c(=O)c(C=Nc3ccc(Cl)cc3)c(NCCO)nc12`, the inhibition is -0.72%.

With `O=C(OCCn1cncn1)c1cc2ccccc2oc1=O`, the inhibition is -0.22%.

For `N#Cc1cc2c(nc1SCC(=O)Nc1nccs1)CCCCC2`, the inhibition is -11%.

Regarding `COc1cccc(=O)c2c(C)oc(C)c12`, the inhibition was 6.64%.

Turning to `Cc1cccc2cc(C#N)c(NCCNS(=O)(=O)c3ccc4c(c3)OCCO4)nc12`, the inhibition was 3.35%.

Turning to `CN1CC=C2C(C#N)=C(N)C(C#N)(C#N)C(CCc3ccccc3)C2C1` (stereo unspecified), the inhibition is 5.88%.

As to `COc1ccc(C2C=C(C)Nc3nc(SC)nn32)cc1` (stereo unspecified), the inhibition is -11.2%.

Turning to `CCOC(=O)N1CCC(N2C(=O)c3ccccc3C2Nc2cc(C(=O)OC)cc(C(=O)OC)c2)CC1` (stereo unspecified), the inhibition is 3.52%.

As for `Oc1ccc(N=Cc2ccc(-c3cccs3)s2)cc1`, the inhibition is 90.8% (active).

For `COc1ccc(-c2cn3c(C)c(C(=O)Nc4cc(NC(C)=O)ccc4OC)sc3n2)cc1`, the inhibition was 14.3%.

For the molecule `COC(=O)c1cc2c(s1)CS(=O)C2` (stereo unspecified), the inhibition is 5.21%.

On to `CCCc1cc(=O)oc2cc(C)c3c(C)coc3c12`, for which the inhibition was -8.56%.

As to `Cc1onc(-c2ccccc2)c1C(=O)Nc1nnc(-c2ccncc2)s1`, the inhibition was -3.75%.

Regarding `COCCCNC(=O)c1ccc2nc3ccccc3c(=O)n2c1`, the inhibition is -3.91%.

On to `Cc1ccc2nc(N3CCN(Cc4nnnn4Cc4ccccc4)CC3)c(C#N)cc2c1`, for which the inhibition was 1.5%.

Regarding `CCOC(=O)c1sc(C)c(C(N)=O)c1NC1=NCCCCC1`, the inhibition was 2.74%.

In the case of `Cc1ccc(-n2c(-c3ccncc3)nnc2-c2ccco2)cc1`, the inhibition was 2.09%.

Take `CC1(C)CC(=O)C(C=Nc2ccccc2C(=O)O)=C(O)C1`: the inhibition was 3.67%.

Turning to `O=C(Nc1nc(-c2cc3ccccc3oc2=O)cs1)c1ccco1`, the inhibition was 3.89%.

In the case of `Cc1ccc(-c2cc(C(=O)N3CCOCC3)c3ccccc3n2)cc1`, the inhibition was 7.4%.

Take `COc1ccc(-c2nc3nc(C)cc(C)n3n2)cc1`: the inhibition is 1.15%.

As for `CCOC(=O)CSc1nc2cc3c(cc2cc1C#N)OCO3`, the inhibition is 5.66%.

As to `CC(Oc1ccc2oc(-c3ccccc3)c(C(=O)O)c2c1)C(=O)O` (stereo unspecified), the inhibition is -5.25%.

As to `CC(O)Cn1ccccc1=N` (stereo unspecified), the inhibition is 4.32%.

As for `Cc1nn(-c2ccccc2)c2sc(-c3n[nH]c(=S)o3)cc12`, the inhibition was 75.6% (active).

As to `CCOc1ccc(CC(=O)N2CCN(c3ccc(N4CCOCC4)nn3)CC2)cc1OCC`, the inhibition was 11.4%.

For the molecule `Cc1cc(=O)oc2cc(OC(C)C(=O)Nc3nccs3)ccc12` (stereo unspecified), the inhibition is 3.57%.

In general, inhibition refers to the drop in the measured response relative to a control, in per cent.
